Eight compounds from PubChem BioAssay (NCATS) can be followed below.

A number with no mark means an inactive call. Results filed as inconclusive are left out. Calls of active or inactive are those of the source. Unless noted, calls come from the whole dose curve.

For experiment [1], the target named is Peroxisome proliferator-activated receptor delta (Homo sapiens) (UniProt Q03181). The experiment is described as follows: qHTS assay for small molecule agonists of peroxisome proliferator-activated receptor delta signaling (AID 588534).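 Note: 0% = DMSO basal wells and 100% = positive control agonist at 10 µM.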 The essentials:
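Titration series tested in agonist mode on beta-lactamase reporter cells; 18 hrs at 37 C after a 5 hr pre-incubation. Readout: CCF4 fluorescence, 2 hrs RT. Hill equation gives EC50 and maximal response.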

The nature of experiment [2]: qHTS assay for small molecule agonists of the antioxidant response element (ARE) signaling pathway (AID 651741; active = well fitted activation curve with a large enough effect in the signal ratio; the % refers to the signal ratio; note: potency is the fitted concentration of half-maximal effect). The essentials:
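HepG2 ARE-bla reporter cells, 2,000/well; 5 h settle at 37 C/5% CO2; compound pin transfer (23 nL, DMSO); 16 h at 37 C; LiveBLAzer B/G FRET substrate, 2 h RT; fluorescence intensity read.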

Experiment [3] is described as follows: qHTS assay for small molecule disruptors of the mitochondrial membrane potential - 1 hr assay (AID 651754). Note: potency is the fitted concentration of half-maximal effect; nearly all actives have a fitted effect of over 35% in size. Put shortly: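 Read-out: dye fluorescence at 490 nm ex/535 nm em (monomers) and 540 nm ex/590 nm em (aggregates) in HepG2 cells. Compound exposure 1 hr at 37C, followed by 30 min dye loading.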
The nature of experiment [4]: qHTS assay for small molecule disruptors of the mitochondrial membrane potential - 5 hr assay (AID 651755). Note: potency is the fitted concentration of half-maximal effect; nearly all actives have a fitted effect of over 40% in size. The essentials:
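Read-out: ratiometric Mito-MPS fluorescence, green monomer (ex 490/em 535) vs red mitochondrial aggregate (ex 540/em 590). HepG2 cells treated 5 hr at 37C before 30 min dye loading.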

For experiment [5], the target named is Nuclear receptor ROR-gamma (Homo sapiens) (UniProt P51449). Description: qHTS assay for small molecule antagonists of the retinoid-related orphan receptor gamma (ROR-gamma) signaling pathway (AID 651802; active = well fitted curve in the direction sought with a large enough effect; an effect the other way counts as inactive or inconclusive; note: potency is the fitted concentration of half-maximal effect; nearly all actives have a fitted effect of over 60% in size). The essentials: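 Luciferase read-out: ONE-Glo luminescence after 30 min at room temperature, following 16hr doxycycline induction at 37C, 5% CO2 of CHO cells with TET-inducible ROR and RORE-LUC reporter; decreased luminescence = reduced reporter activity.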

In experiment [6] the target is Vitamin D3 receptor (Homo sapiens) (UniProt P11473). The experiment is described as follows: qHTS assay for small molecule agonists of vitamin D receptor signaling (AID 588543).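 Note: 0% = DMSO basal and 100% = reference agonist control.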 Put shortly:
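qHTS in agonist mode: compound titrations stimulate a VDR-driven β-lactamase reporter in HEK293T cells over 16 h at 37 °C. Response normalized to 50 nM 1α,25-dihydroxyvitamin D3 = 100%, DMSO = 0%; Hill fitting gives EC50 and maximal response.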

In experiment [7] the target is Thyroid hormone receptor beta (Homo sapiens) (UniProt P10828). The experiment is described as follows: qHTS assay for small molecule agonists of thyroid hormone receptor beta signaling (AID 588545).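 Note: 0% = DMSO only and 100% = 10 nM T3.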 The essentials:
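Stimulation of a TR-driven beta-lactamase reporter was quantified in GripTite HEK 293 cells. Compound series ran for 18 hrs; curves were normalized to T3 and DMSO controls and fitted to yield EC50.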

The nature of experiment [8]: qHTS assay for small molecule activators of the p53 signaling pathway (AID 651743; active = well fitted activation curve with a large enough effect in the signal ratio, not every such curve was filed as active; the % refers to the signal ratio; note: series mostly up to about 92 µM; % of control where 0% means no effect). The settings on record: HCT-116 p53RE-bla, beta-lactamase FRET ratio, 16 h; activation: stronger effect = higher value. The essentials:
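Reporter: beta-lactamase driven by p53 response elements, stably integrated in HCT-116 cells. Cells seeded at 4,000/well, 5 h preincubation, compound (DMSO) 16 h at 37 C; B/G FRET substrate 2 h RT; fluorescence intensity read.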

The nature of experiment [9]: qHTS assay for small molecule activators of the nuclear factor-kappa B (NF-kB) signaling pathway (AID 651749; active = well fitted activation curve with a large enough effect in the signal ratio; the % refers to the signal ratio; note: series mostly up to about 77 µM; % of control where 0% means no effect). The settings on record: NF-kB-bla ME-180 cells, beta-lactamase FRET ratio, 16 h; activation: stronger effect = higher value. Put shortly: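 NF-kB-bla ME-180 cells, 2,000/well; 23 nL compound or DMSO pinned; 16 hr, 37C/5% CO2; beta-lactamase FRET read-out.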
Experiment [10] in a line: qHTS assay for environmental chemicals that activate the Aryl hydrocarbon Receptor (AhR) signaling pathway (AID 651777; active = well fitted curve in the direction sought with a large enough effect; an effect the other way counts as inactive or inconclusive; note: % of control where 0% means no effect; nearly all actives have a fitted effect of over 15% in size). The settings on record: 1A2-DRE human hepatoma cells, luciferase, 24 h; activation: stronger effect = higher value. The essentials:
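1A2-DRE human hepatoma reporter line; 1,200 cells/well; cmpd or DMSO 24 h, 37 C/5% CO2; One-Glo 30 min RT; luciferase lum.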

Experiment [11] addresses Peroxisome proliferator-activated receptor alpha (Homo sapiens) (UniProt Q07869). The experiment is described as follows: qHTS assay for small molecule agonists of the peroxisome proliferator-activated receptor alpha (PPARalpha) signaling pathway (AID 651778; active = well fitted curve in the direction sought with a large enough effect; an effect the other way counts as inactive or inconclusive; note: % of control where 0% means no effect). As to conditions: PathHunter PPARalpha complementation, chemiluminescence, 6 h; max response: stronger effect = higher value. The essentials:
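Enzyme-fragment complementation assay in which ligand-bound PPARalpha translocates and forms an active enzyme that generates chemiluminescence. Cells were plated overnight, exposed to compound for 6 hr at 37 C, and then given detection reagent for 60 min at room temperature.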

Experiment [12] can be described thus: qHTS assay for small molecule agonists of the antioxidant response element (ARE) signaling pathway measured by Nrf2-dependant transcriptional activity (AID 720636; active = well fitted curve in the direction sought with a large enough effect in the repeat runs; an effect the other way counts as inactive or inconclusive;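 note: HepG2 cells with an ARE-driven luciferase reporter; % of control where 0% means no effect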). Put shortly:
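Cells: ARE-luc HepG2 with Nrf2-responsive luciferase. Medium contained 1% dialyzed FBS. Compound exposure lasted 16 hr at 37 C and 5% CO2, followed by ONE-Glo luciferase detection.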

Experiment [13] in a line: qHTS assay for small molecule agonists of the antioxidant response element (ARE) signaling pathway measured by Nrf2-dependant transcriptional activity - cell viability counter screen (AID 720653; active = well fitted curve in the direction sought with a large enough effect in the repeat runs; an effect the other way counts as inactive or inconclusive; note: % is set by controls: 0 for no effect and ±100 for the full control effect). The settings on record: ARE-bla HepG2 viability, CellTiter-Glo ATP luminescence, 16 h; max response: stronger effect = lower value. Put shortly: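 ARE-bla HepG2 cells treated with compounds for 16 h at 37C; this counter screen measures viability as intracellular ATP by CellTiter-Glo luminescence after 30 min at room temperature.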

The nature of experiment [14]: qHTS assay for cell viability of HEK293 cells (AID 743288; active = well fitted curve in the direction sought with a large enough effect; an effect the other way counts as inactive or inconclusive; note: % is set by controls: 0 for no effect and ±100 for the full control effect; nearly all actives have a fitted effect of over 50% in size). As to conditions: ATP luminescence (CellTiter-Glo), 18 h; max response: stronger effect = lower value. Put shortly: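 Quantitative high-throughput screen: compounds were pinned onto parental HEK293 cells (2,000 per well) after a minimum 5 h settling at 37 C, incubated 18 h at 37 C, and intracellular ATP measured by luciferase luminescence.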

Experiment [15] is described as follows: qHTS assay for cell viability of the p53RE-bla HCT-116 cell line (AID 743292; active = well fitted curve in the direction sought with a large enough effect; an effect the other way counts as inactive or inconclusive; note: % is set by controls: 0 for no effect and ±100 for the full control effect; nearly all actives have a fitted effect of over 55% in size). The essentials:
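HCT-116 p53RE-bla cells seeded 4,000/well; 5 h at 37 C; compound (DMSO) added; 16 h at 37 C; CellTiter-Glo added, 30 min RT; luminescence read.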

Experiment [16] concerns the target Nuclear receptor subfamily 1 group I member 2 (Rattus norvegicus) (UniProt Q9R1A7). The experiment is described as follows: qHTS assay for small molecule activators of the rat pregnane X receptor (rPXR) signaling pathway (AID 651751; call rule not given here; note: 0% is about no effect). As to conditions: rPXR reporter cells, luciferase (One-Glo), 24 h.
Experiment [17] can be described thus: qHTS assay for small molecule activators of the human pregnane X receptor (PXR) signaling pathway (AID 720659; call rule not given here; note: 0% is about no effect).
For experiment [18], the target named is 3',5'-cyclic-AMP phosphodiesterase 4B (Homo sapiens) (UniProt Q07343). Description: qHTS Assay for Inhibitors of PDE-IV (AID 607; active = well fitted activation curve with a large enough effect in the main read-out, with a control signal flat, not every such curve was filed as active; note: % of control where 0% means no effect). Put shortly: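 Cell-based read-out of cAMP via a modified cyclic nucleotide-gated channel and membrane potential dye (535/590 nm) in HEK293 cells expressing PDE4 endogenously. Compounds tested up to 22.9 uM final; 100 uM RO 20-1724 reference.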

Experiment [19] in a line: MultiTox-Fluor Cytotoxicity Assay - LYMP1-002 - Dead Cells (AID 960; active = well fitted curve in the direction sought with a large enough effect; an effect the other way counts as inactive or inconclusive; note: potency is the fitted concentration of half-maximal effect; nearly all actives have a fitted effect of over 60% in size). The essentials:
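Readout: fluorescence at 485/520 from cell-impermeant bis-AAF-R110 cleaved by proteases leaking from damaged cells. LYMP1-002 lymphoblastoid line, 16 hr compound treatment at 37 C, concentration-response in qHTS format; Hill-equation AC50 values.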

Chain of Peroxisome proliferator-activated receptor delta (Homo sapiens) (Q03181 whole entry, looked up): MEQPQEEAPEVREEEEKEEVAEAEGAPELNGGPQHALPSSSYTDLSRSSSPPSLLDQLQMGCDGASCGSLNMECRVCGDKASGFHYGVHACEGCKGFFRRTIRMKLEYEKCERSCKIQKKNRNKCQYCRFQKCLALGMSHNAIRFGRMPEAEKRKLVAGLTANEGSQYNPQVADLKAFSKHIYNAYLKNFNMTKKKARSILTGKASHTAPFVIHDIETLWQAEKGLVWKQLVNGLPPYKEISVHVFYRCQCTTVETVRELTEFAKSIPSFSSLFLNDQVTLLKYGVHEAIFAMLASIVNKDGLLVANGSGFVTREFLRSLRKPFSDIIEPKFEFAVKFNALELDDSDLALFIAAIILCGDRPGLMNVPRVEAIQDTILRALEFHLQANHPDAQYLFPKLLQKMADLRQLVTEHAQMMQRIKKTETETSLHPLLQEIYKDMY
Chain of 3',5'-cyclic-AMP phosphodiesterase 4B (Homo sapiens) (Q07343 whole entry, looked up): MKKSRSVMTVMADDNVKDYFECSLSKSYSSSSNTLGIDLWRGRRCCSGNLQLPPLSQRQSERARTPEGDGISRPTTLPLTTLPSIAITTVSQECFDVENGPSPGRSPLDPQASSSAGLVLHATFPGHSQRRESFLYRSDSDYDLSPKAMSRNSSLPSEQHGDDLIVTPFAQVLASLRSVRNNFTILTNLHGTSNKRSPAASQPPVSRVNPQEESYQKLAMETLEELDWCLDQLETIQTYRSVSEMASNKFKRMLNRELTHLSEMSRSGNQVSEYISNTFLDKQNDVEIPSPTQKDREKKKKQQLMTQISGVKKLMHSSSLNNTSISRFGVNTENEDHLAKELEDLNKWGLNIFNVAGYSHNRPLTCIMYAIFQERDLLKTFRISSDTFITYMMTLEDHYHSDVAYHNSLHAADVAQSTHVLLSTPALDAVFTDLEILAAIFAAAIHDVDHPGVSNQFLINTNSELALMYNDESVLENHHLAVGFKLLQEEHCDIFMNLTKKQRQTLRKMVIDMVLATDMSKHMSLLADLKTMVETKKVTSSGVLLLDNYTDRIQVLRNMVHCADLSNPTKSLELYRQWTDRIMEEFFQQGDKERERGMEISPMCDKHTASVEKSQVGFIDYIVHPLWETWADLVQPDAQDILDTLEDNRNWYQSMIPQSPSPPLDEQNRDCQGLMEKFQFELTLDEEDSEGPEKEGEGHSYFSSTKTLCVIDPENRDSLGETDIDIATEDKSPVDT
Chain of Peroxisome proliferator-activated receptor alpha (Homo sapiens) (Q07869 whole entry, looked up, the tested form may be a part): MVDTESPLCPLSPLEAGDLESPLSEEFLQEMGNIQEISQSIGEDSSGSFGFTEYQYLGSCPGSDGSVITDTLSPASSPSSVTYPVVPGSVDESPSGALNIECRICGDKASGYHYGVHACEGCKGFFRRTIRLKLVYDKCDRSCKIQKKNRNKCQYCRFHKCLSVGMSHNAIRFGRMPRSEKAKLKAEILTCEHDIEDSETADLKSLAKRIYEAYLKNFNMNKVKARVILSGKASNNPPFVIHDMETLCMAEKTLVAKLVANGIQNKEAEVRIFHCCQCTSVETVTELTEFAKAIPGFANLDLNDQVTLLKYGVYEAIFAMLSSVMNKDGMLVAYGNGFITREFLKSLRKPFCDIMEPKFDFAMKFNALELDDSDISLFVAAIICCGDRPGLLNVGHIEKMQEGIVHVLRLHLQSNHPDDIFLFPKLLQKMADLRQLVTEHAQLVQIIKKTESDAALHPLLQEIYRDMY
Chain of Vitamin D3 receptor (Homo sapiens) (P11473 whole entry, looked up): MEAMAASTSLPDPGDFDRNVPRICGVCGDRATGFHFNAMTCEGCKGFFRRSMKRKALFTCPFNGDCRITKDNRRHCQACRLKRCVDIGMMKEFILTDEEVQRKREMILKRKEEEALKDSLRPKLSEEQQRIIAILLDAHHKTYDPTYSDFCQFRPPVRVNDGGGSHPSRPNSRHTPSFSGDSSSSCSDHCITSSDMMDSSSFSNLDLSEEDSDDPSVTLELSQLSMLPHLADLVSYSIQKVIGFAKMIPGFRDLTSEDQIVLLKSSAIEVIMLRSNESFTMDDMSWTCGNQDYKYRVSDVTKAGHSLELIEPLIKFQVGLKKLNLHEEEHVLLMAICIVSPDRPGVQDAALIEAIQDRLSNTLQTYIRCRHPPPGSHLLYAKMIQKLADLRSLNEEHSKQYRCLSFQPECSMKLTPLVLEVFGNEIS
Chain of Nuclear receptor ROR-gamma (Homo sapiens) (P51449 whole entry, looked up): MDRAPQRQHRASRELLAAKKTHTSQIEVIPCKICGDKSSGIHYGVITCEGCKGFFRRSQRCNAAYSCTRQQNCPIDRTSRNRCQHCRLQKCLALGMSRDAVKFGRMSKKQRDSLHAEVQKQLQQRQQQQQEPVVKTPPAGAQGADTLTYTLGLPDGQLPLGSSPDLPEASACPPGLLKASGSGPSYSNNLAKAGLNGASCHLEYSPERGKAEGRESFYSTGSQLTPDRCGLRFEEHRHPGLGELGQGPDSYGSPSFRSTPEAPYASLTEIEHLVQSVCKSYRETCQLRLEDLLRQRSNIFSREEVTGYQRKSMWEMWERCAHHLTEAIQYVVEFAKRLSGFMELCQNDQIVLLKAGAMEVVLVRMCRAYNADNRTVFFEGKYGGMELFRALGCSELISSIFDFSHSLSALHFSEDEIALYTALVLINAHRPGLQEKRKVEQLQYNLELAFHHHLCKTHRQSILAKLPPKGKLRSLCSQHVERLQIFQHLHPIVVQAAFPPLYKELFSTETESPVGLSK
Chain of Nuclear receptor subfamily 1 group I member 2 (Rattus norvegicus) (Q9R1A7 whole entry, looked up): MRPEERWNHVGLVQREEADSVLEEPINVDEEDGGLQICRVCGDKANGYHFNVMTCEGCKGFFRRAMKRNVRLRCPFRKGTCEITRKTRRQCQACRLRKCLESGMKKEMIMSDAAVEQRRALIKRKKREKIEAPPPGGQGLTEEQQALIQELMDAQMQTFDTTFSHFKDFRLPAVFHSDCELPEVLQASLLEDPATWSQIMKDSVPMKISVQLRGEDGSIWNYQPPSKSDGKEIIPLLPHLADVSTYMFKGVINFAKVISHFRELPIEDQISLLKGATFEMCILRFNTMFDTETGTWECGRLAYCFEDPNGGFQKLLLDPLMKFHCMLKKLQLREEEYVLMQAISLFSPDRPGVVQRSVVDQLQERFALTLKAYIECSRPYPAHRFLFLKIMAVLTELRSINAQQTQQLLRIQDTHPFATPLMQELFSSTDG
Chain of Thyroid hormone receptor beta (Homo sapiens) (P10828 whole entry, looked up): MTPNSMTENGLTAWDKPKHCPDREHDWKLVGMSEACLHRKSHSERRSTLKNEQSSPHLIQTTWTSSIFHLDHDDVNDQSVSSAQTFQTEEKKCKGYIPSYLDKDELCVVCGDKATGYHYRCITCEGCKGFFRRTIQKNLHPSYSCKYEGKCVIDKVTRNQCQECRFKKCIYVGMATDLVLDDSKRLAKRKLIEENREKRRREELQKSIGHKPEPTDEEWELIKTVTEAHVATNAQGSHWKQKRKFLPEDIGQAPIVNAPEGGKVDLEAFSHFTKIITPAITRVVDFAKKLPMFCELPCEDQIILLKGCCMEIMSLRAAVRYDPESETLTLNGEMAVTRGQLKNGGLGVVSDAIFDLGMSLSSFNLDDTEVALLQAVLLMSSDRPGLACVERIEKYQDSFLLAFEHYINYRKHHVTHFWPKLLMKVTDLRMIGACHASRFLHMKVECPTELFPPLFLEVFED

Regarding `Oc1cc(Cl)cc(Cl)c1Cl`, the outcome in [1] was inactive. Also, the Potency was 66.8 µM (active) in [2], 42.2 µM (active) in [3], 42.2 µM (active) in experiment [4] and 18.8 µM (active) in experiment [5].
As to `c1ccc(OCCOc2ccccc2)cc1`, the call in experiment [1] was inactive.
`CCOP(=O)(OCC)Oc1nc(Cl)c(Cl)cc1Cl`: the call in experiment [1], in experiment [6] and in experiment [17] was inactive. The Potency result in [7], in experiment [12] and in [15] was “inactive” in each case. The activation was -7.33% in experiment [8], -2.7% in experiment [9] and 3.16% in [10]. Also, the max response in experiment [11] was -1.51%; in experiment [13], 6.34%; in [14] it was -13.2%; in experiment [16], 2.55%.
In the case of `Nc1cccc(S(=O)(=O)O)c1`, the outcome in experiment [1] was inactive.
Still for that read-out and setting: in the case of `CN(C)c1cccc(O)c1` it was “inactive”.
As for `CNC(=O)[C@H]1C[C@@H]1[C@H](NP(=O)(c1ccccc1)c1ccccc1)c1ccccc1`, in [18], the call was inactive.
Still for that read-out and setting: for `COC(=O)[C@@H]1C[C@H]1[C@@H](NP(=O)(c1ccccc1)c1ccccc1)c1ccccc1` the value was “inactive”.
On to `COc1ccc(N=[N+]([O-])c2ccc(OC)cc2)cc1`, for which the Potency in experiment [19] was 25.1 µM (active).
